Screens as filed in PubChem.
A selection: hits, their analogues and other compounds. The true share with any hit is near 4.4%.
Mot1-301 SUMO – yeast Mot1-301 growth rescue at high temperature, primary screen, SUMOylation pathway inhibitor project, S. cerevisiae, ATP luminescence, 38.5C | 320,000 tested, 1% active | S. cerevisiae Mot1-301 growth rescue; percent above DMSO median, 100 means doubled | AID 2716, 2010 | growth rescue, % at 18.8 µM;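 active means every valid replicate shows activation above 250% relative to neutral control wells; inactive means the rest, any valid replicate at or below 250%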;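 further: OY570 slx delta 5 strain wells were the positive control but not used for scaling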
tim23-1 inh – growth inhibitors of tim23-1 mutant yeast, primary screen, luminescence, uHTS; S. cerevisiae tim23-1 growth, BacTiter-Glo luminescence, 24 h; 330,000 tested, 1.3% active; AID 463212, 2010; inhibition, % at 20 µM;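 active means growth inhibition of the mutant yeast at or above 50%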;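 further: temperature-sensitive mutant grown at 25 °C; plate controls were DMSO-treated mutant yeast for no effect and medium wells lacking yeast for full effect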
PfHsp90 yeast 2 – growth inhibition of PfHsp90-expressing yeast, primary screen, antimalarial PfHsp90 inhibitor project, S. cerevisiae, BacTiter-Glo luminescence, single point, set 2. AID 504621, 2011. BacTiter-Glo ATP, 48 h; yeast lacking PDR1 and PDR3 efflux regulators. inhibition, % at 9.4 µM. 310,000 tested, 0.32% active;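 active means every replicate shows inhibition above about 80%, whatever the replicate mean, limit read from the data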;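 further: 0% = DMSO neutral controls and 100% = 20 µM radicicol positive controls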
tim10-1 inh – growth inhibitors of tim10-1 mutant yeast, primary screen, luminescence, uHTS; inhibition, % at 20 µM; AID 463190, 2010; 330,000 tested, 2.2% active; S. cerevisiae tim10-1 ts strain growth, BacTiter-Glo, 24 h;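 active means inhibition of at least 40%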;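 further: mutant grown at 25 °C; 0% = DMSO wells with yeast and 100% = wells holding no yeast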
TIM10 inh – growth inhibitors of isogenic TIM10 control yeast, primary screen, counter-screen for tim10-1 yeast inhibitor project, luminescence, uHTS | S. cerevisiae TIM10 strain growth, BacTiter-Glo luminescence, 24 h | inhibition, % at 10 µM | 330,000 tested, 1.4% active | AID 463195, 2010;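 active means inhibition of 40% or more at the single tested concentration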;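 further: wild-type TIM10 isogenic control strain grown at permissive 25 °C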
tim10-1 confirm – growth inhibitors of tim10-1 mutant yeast, confirmation, single concentration, luminescence, S. cerevisiae; shares compounds with tim10-1 inh; S. cerevisiae tim10-1 ts strain growth, BacTiter-Glo, 24 h; inhibition, % at 20 µM; 7,400 tested, 56% active;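 active means inhibition of yeast growth at or above a set limit in either of two repeat tests at 20 µM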;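 further: tim10-1 mutant grown at permissive 25 °C to find synthetic lethal compounds; 0% = DMSO yeast wells and 100% = medium wells without yeast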
* hit, by the source's call.

For Cc1ccc(C(=O)c2no[n+]([O-])c2C(=O)c2ccc(C)cc2)cc1 the results were Mot1-301 SUMO 1, tim23-1 inh 47, PfHsp90 yeast 2 128*, tim10-1 inh 44*, TIM10 inh 1 and tim10-1 confirm 60*.
Screening CCC(=O)Nc1ccc2c(c1)nc1n2CCSC1 returned Mot1-301 SUMO 43, tim23-1 inh 14, PfHsp90 yeast 2 -6, tim10-1 inh 20 and TIM10 inh -2.
Screening COCCCNC(=O)C[C@H]1C[C@H](C(=O)N(C(C)C)C(C)C)[C@@]2(C)c3[nH]c4cc(CCC(=O)N(C)C)ccc4c3CCN2C1=O returned tim23-1 inh 29, PfHsp90 yeast 2 8, tim10-1 inh 17 and TIM10 inh -1.
`O=C1C2C3CCCC3=C3CCCC3C2C(=O)N1c1ccc(Cl)cc1` (centres undefined) gave Mot1-301 SUMO 719, tim23-1 inh 39, PfHsp90 yeast 2 10, tim10-1 inh 42*, TIM10 inh 16 and tim10-1 confirm 31*.
`NC(=O)OCC(O)COc1ccc(Cl)cc1` (centres undefined) gave Mot1-301 SUMO 3, tim23-1 inh 4, PfHsp90 yeast 2 6, tim10-1 inh -7 and TIM10 inh 10.
Screening COc1ccccc1N(O)C1CC(=O)N(c2ccc(Br)cc2)C1=O (centres undefined) returned Mot1-301 SUMO -5, tim23-1 inh 23, tim10-1 inh 27 and TIM10 inh 18.
For CCCCn1c(=S)[nH]c2ccc(N3CCOCC3)cc2c1=O the results were Mot1-301 SUMO -4, tim23-1 inh -23, tim10-1 inh 22 and TIM10 inh 31.
Screening C[C@H]1CN([C@@H](C)CO)C(=O)c2cc(NC(=O)c3ccncc3)ccc2O[C@H]1CN(C)Cc1ccc(C(=O)O)cc1 returned Mot1-301 SUMO 2, tim23-1 inh 10, PfHsp90 yeast 2 5, tim10-1 inh 7 and TIM10 inh -1.
Cc1ccc(NS(=O)(=O)c2ccc(-c3coc(C)n3)cc2)c(Br)c1 was read as Mot1-301 SUMO -15, tim23-1 inh 50, PfHsp90 yeast 2 7, tim10-1 inh 57*, TIM10 inh 26 and tim10-1 confirm 17.
For Cc1ccc(-c2cc(C(=O)N3CCOCC3)c3ccccc3n2)o1 the results were Mot1-301 SUMO 1, tim23-1 inh 9, PfHsp90 yeast 2 20, tim10-1 inh -3 and TIM10 inh 0.
CCN(CC)S(=O)(=O)c1ccc(NC(=O)Cc2cccs2)cc1 was read as Mot1-301 SUMO -30, tim23-1 inh 26, PfHsp90 yeast 2 0, tim10-1 inh 45*, TIM10 inh 4 and tim10-1 confirm 21.
Screening CCN(CC(=O)N1CCOCC1)S(=O)(=O)c1ccccc1 returned Mot1-301 SUMO -4, tim23-1 inh -6, PfHsp90 yeast 2 -22, tim10-1 inh 26 and TIM10 inh -3.
O=C(O)/C=C/c1cccc(OCc2ccccc2)c1 was read as Mot1-301 SUMO -12, tim23-1 inh 12, PfHsp90 yeast 2 -32, tim10-1 inh 4 and TIM10 inh 9.
Cc1nc(NCc2ccccn2)c2c3c(sc2n1)CCCC3 was read as Mot1-301 SUMO 21, tim23-1 inh 39, PfHsp90 yeast 2 -51, tim10-1 inh 41*, TIM10 inh 16 and tim10-1 confirm 41*.
`O=C(N/N=C/c1ccccc1C(=O)O)c1ccccc1Br` gave Mot1-301 SUMO 0, tim23-1 inh 5, tim10-1 inh 13 and TIM10 inh 11.
`O/N=C(\c1ccc(Cl)cc1Cl)c1ncc(C(F)(F)F)cc1Cl` gave Mot1-301 SUMO 264, tim23-1 inh 27, PfHsp90 yeast 2 5, tim10-1 inh 40, TIM10 inh 39 and tim10-1 confirm 50*.
For CC(C)N(CCNCC(O)COc1ccc(C(C)(C)c2ccccc2)cc1)C(C)C (centres undefined) the results were tim23-1 inh -38, PfHsp90 yeast 2 7, tim10-1 inh -7 and TIM10 inh 8.
CC(C)(O)C#Cc1ccc(C(=O)N2CCN(c3ccccc3)CC2)cc1 was read as Mot1-301 SUMO -7, tim23-1 inh 16, PfHsp90 yeast 2 15, tim10-1 inh 24 and TIM10 inh 12.
For CC(C)c1ccc(NS(=O)(=O)c2ccc(-n3cccn3)cc2)cc1 the results were Mot1-301 SUMO -7, tim23-1 inh 30, PfHsp90 yeast 2 -4, tim10-1 inh 45*, TIM10 inh 11 and tim10-1 confirm 8.
`CC(C)CNC(=S)N(CCCN(C)C)Cc1cc2cc3c(cc2[nH]c1=O)OCCO3` gave Mot1-301 SUMO -13, tim23-1 inh 12, PfHsp90 yeast 2 1, tim10-1 inh 9 and TIM10 inh 0.
For Oc1ccc(/C=N/Nc2nccnc2Cl)cc1 the results were Mot1-301 SUMO -3, tim23-1 inh 35, PfHsp90 yeast 2 -3, tim10-1 inh 47*, TIM10 inh 30 and tim10-1 confirm 40*.
Screening COc1cc(/C=C2\SC(=S)N(NC(=O)c3ccccc3O)C2=O)ccc1O returned Mot1-301 SUMO -21, tim23-1 inh 34, PfHsp90 yeast 2 -6, tim10-1 inh 44*, TIM10 inh 31 and tim10-1 confirm 32*.
`COc1cc(OC)c2c3c(c(C4CCCCC4)nc2c1)CCC3` gave Mot1-301 SUMO 107, tim23-1 inh 20, PfHsp90 yeast 2 -5, tim10-1 inh 52*, TIM10 inh 8 and tim10-1 confirm 30*.
`Cc1ccc(S(=O)(=O)/N=C2/NC(=O)/C(=C\c3cc(Br)cc(Br)c3O)S2)cc1` gave Mot1-301 SUMO 20, tim23-1 inh 36, PfHsp90 yeast 2 8, tim10-1 inh 42*, TIM10 inh 38 and tim10-1 confirm 37*.
`C=C(C)CC1Nc2ccccc2NC1CC(=C)C` (centres undefined) gave Mot1-301 SUMO -27, tim23-1 inh 43, PfHsp90 yeast 2 9, tim10-1 inh 42*, TIM10 inh 34 and tim10-1 confirm 41*.
Cc1ccc(S(=O)(=O)NCC(c2ccco2)S(=O)(=O)c2ccccc2)cc1 (centres undefined) was read as Mot1-301 SUMO 23, tim23-1 inh 27, tim10-1 inh 44*, TIM10 inh 5 and tim10-1 confirm 33*.
COC(=O)c1c(Cc2ccccc2Cl)c[nH]c1C was read as Mot1-301 SUMO 5, tim23-1 inh 28, PfHsp90 yeast 2 -8, tim10-1 inh 41*, TIM10 inh 10 and tim10-1 confirm 16.
`O=C(Nc1nc(-c2cc(F)ccc2F)cs1)C1=COCCO1` gave Mot1-301 SUMO 22, tim23-1 inh 32, tim10-1 inh 46*, TIM10 inh 27 and tim10-1 confirm 30.
